Compound activity from PubChem.
HT1080-NT tox – qHTS for induction of synthetic lethality in tumor cells producing 2HG: qHTS for the HT-1080-NT fibrosarcoma cell line; HT-1080-NT fibrosarcoma viability, CellTiter-Glo ATP luminescence, 48 h; Potency, µM (top dose mostly 46.1 µM), without a hit: at the top dose activity, negative = less viability, actives largely listed as cytotoxic; 1.6% of 360,000 active; AID 686970, 2013;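 further: NT is the 2HG producing partner of a matched IDH1 knockdown line; 0% = DMSO-treated cells and -100% = media-only wells without cells; nearly all actives have a fitted effect of over 55% in size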
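Viability of the 2HG-overproducing fibrosarcoma line after 48 hours of compound exposure at 37 degrees C was determined by luminescence with CellTiter-Glo, and concentration-effect curves were then fitted and categorized.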
KB-V1 MDR tox – qHTS assay for MDR1-selective chemotherapeutics: Primary screen using the drug-selected MDR subline cells KB-V1 | KB-V1 MDR cells viability, CellTiter-Glo, 72 h | Potency, µM (highest dose often 46.1 µM), usual class: cytotoxic | 3.4% of 400,000 active | AID 1347076, 2019; further: nearly all actives have a fitted effect of over 60% in size
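qHTS viability screen in drug-selected KB-V1 MDR cells: 72 h compound treatment at 37 degrees C, ATP luminescence end point.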
HT1080 IDH1KD tx – qHTS for induction of synthetic lethality in tumor cells producing 2HG: qHTS for the HT-1080-IDH1KD cell line; HT-1080 IDH1 knockdown viability, ATP luminescence, 48 h; Potency, µM (series often up to 46.1 µM), for inactives: at the highest dose activity, negative = toxicity, usual class: cytotoxic; 2% of 360,000 active;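 further: 0% = DMSO wells and -100% = cell-free medium wells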
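HT-1080-IDH1KD cells (IDH1 knocked down), 750/well in RPMI with 5% FBS, treated with compound 48 h at 37 degrees C. Viability by CellTiter-Glo luminescence, normalised to DMSO and no-cell wells; concentration-response curves classed.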
KB-3-1 tox – qHTS assay for MDR1-selective chemotherapeutics: Primary screen using the parental adenocarcinoma cell KB-3-1 | KB-3-1 viability, CellTiter-Glo ATP luminescence, 72 h | Potency, µM (highest dose often 46.1 µM), hits mostly cytotoxic | 1.4% of 400,000 active | AID 1347075, 2019; further: nearly all actives have a fitted effect of over 60% in size
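Cells are dispensed, compounds pinned in, plates held at 37 °C for 72 h, then CellTiter-Glo is added and luminescence read after 10 minutes. Cell line: parental KB-3-1 in phenol-red-free DMEM, 10% FBS.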
Starred values were filed as active, the others as inactive; i = inactive; ? = inconclusive; . = no result given; ! = not active in a repeat; [ ] = remark or other dose. Sampled rows, rich in hits. Any-hit rate of the full collection: about 5.7%. The call rests on the fitted dose curve; in most records, active means well fitted curve in the direction sought with a large enough effect; inconclusive means small, poorly fitted or top-dose-only effect, or another doubt; inactive means no such curve, though single readings can be large; an effect the other way counts as inactive or inconclusive. Unless noted, on the % scale 0 is the no-effect control and ±100 the full control effect; potency means the concentration at half of the fitted maximal effect.

SMILES | HT1080-NT tox | KB-V1 MDR tox | HT1080 IDH1KD tx | KB-3-1 tox
CCN(c1ccccc1)S(=O)(=O)c1cccc(C(=O)Nc2ccc(C)cn2)c1 | 12% | ? | 9% | i
Cn1c(=O)c2c(ncn2CC(=O)Nc2cccc(Cl)c2Cl)n(C)c1=O | . | i | . | i
Cc1ccc(S(=O)(=O)N2CCN(C(=O)c3ccc(N4CCCC4)c([N+](=O)[O-])c3)CC2)cc1 | 0% | ? | 11% | i
Cc1[nH]nc(N=CC2=C(O)CC(C)(C)CC2=O)c1-c1ccc(Cl)cc1 | 4% | 21µM*! | 1% | i
CCc1nnc(NC(=O)CCN(c2cc(C)cc(C)c2)S(=O)(=O)c2ccc(Cl)cc2)s1 | 1% | 2.6µM* | -8% | ?
Cc1ccccc1-c1cc(C(=O)n2cccn2)c2cc(Cl)ccc2n1 | ? | i | 10µM* | ?
COc1ccccc1NCc1cccn1-c1nnc(N2CCOCC2)s1 | . | ? | . | i
Cc1ccc(-n2ncc3c(NCCO)ncnc32)cc1Cl | . | 5.8µM* | . | i
COc1ccc2c(C)nc(Nc3nc(-c4ccccc4)cc(=O)[nH]3)nc2c1 | ? | ? | ? | 4.6µM*
CCOC(=O)Cn1c(-c2ccccc2)nc2ccccc2c1=O | 2% | i | 6% | i
O=C(NCc1ccccc1F)c1cccc(S(=O)(=O)N2CCCCCC2)c1 | 2%[9.24 µM] | i | 3% | i
COc1ccccc1CNC(=O)CSc1nc2nc(C)c(Cc3ccccc3Cl)c(C)n2n1 | . | i | . | i
COC(=O)C1=C(C)N(Cc2ccccc2)C(=NCc2ccc(OC)cc2)N[C@H]1c1cccc(F)c1 | -20% | ? | -17% | ?
CCOc1ccc2nc(N(CCCN(C)C)C(=O)c3ccc(S(=O)(=O)N4CCCC4)cc3)sc2c1 | -17% | i | -11% | i
O=S(=O)(Nc1cccc(-c2ccc(N3CCCC3)nn2)c1)c1ccccc1C(F)(F)F | . | i | . | i
COc1ccc(C(=O)c2[nH]c(N)c(C(=O)NCCc3c[nH]c4ccccc34)c2-c2ccc(Cl)cc2)cc1 | ? | i | ? | i
O=C(NCc1ccco1)C1CCCN(c2nnc(-n3cccc3)s2)C1 (stereo unspecified) | 2.6µM* | i | ? | i
COc1cc(C2C3=C(CCCC3=O)Nc3ccc4ncccc4c32)ccc1O (stereo unspecified) | ? | i | 6.5µM* | ?
COc1ccc(C(C)=O)cc1COc1cccnc1[N+](=O)[O-] | -20% | 15µM* | ? | i
C=CCN(CC=C)C(=O)c1cc(Cl)ccc1[N+](=O)[O-] | 6% | i | 3% | i
CN(C)c1ccc(/C=N/NC(N)=S)cc1[N+](=O)[O-] | 0% | 6.5µM* | -7% | 15µM*
COc1cccc(C(C(=O)NCc2ccccc2)N2CCN(c3cccc(C)c3C)CC2)c1OC (stereo unspecified) | ? | 16µM* | ? | ?
COc1ccc(C(=O)Nn2c(SCC(=O)NC3CCCCC3)nc3ccccc3c2=O)cc1 | ? | 18µM* | -21% | i
Cc1[nH]n(-c2ccccc2)c(=O)c1N=Nc1c(O)cc(S(=O)(=O)N(C)C)c2ccccc12 | ? | i | 9.2µM* | ?
CC1=C(C)C(=O)C(N2CCOCC2)=CC1=O | -5% | i | -5% | i
SMILES | HT1080-NT tox | KB-V1 MDR tox | HT1080 IDH1KD tx | KB-3-1 tox
c1ccc2c(c1)OCCOCCOCCOCCOCCOc1ccccc1OCCOCCOCCO2 | ? | 5.2µM* | ? | 5.2µM*
COc1ccc(OC)c(/C(O)=C/C(=O)C(=O)Nc2ccccc2OC)c1 | 4% | 9.2µM* | 1% | i
CCc1cccc(NS(=O)(=O)c2ccc3c(c2)CC(C)N3C(=O)C2CC2)c1 (stereo unspecified) | . | 13µM* | . | ?
COc1cccc(-c2cc(NC=O)c3ncc(-c4ccc(C(C)=O)cc4)n3c2)c1 | 18µM* | 18µM* | 10µM* | 5.2µM*
CCOC(=O)NCc1ccccc1 | 2% | i | -3% | i
O=C(Nc1c2c(nn1-c1ccc(Cl)cc1)CS(=O)(=O)C2)c1ccccc1F | . | i | . | i
O=C(COc1ccccc1C(=O)OCC(=O)N1CCOCC1)Nc1ccc(Br)cc1 | 1% | . | 3% | .
Cc1ccc(SC(CC(=O)c2ccc(F)cc2)C(=O)O)cc1 (stereo unspecified) | 0% | i | 0% | i
CCOC(=O)[C@]12CCC=C1N(Cc1ccc(Cl)cc1Cl)C(=O)[C@H](CC(=O)NCc1cccc(C(F)(F)F)c1)C2 | ? | 21µM* | ? | ?
c1ccc2c(c1)oc1c(NCC3CCCO3)ncnc12 (stereo unspecified) | -2% | 16µM* | -11% | i
c1ccc(CNc2nc(NCc3ccccc3)c3sccc3n2)cc1 | ? | i | ? | i
COc1ccc(C(=O)/C=C/C(=O)N(CC(=O)NC2CCCCC2)Cc2ccccc2)c(O)c1 | 3.7µM* | i | 3.7µM* | ?
CC(C)(C)c1ccc(C(=O)N2CCCC(c3nc4c(nnn4Cc4cccc(F)c4)c(=O)[nH]3)C2)cc1 (stereo unspecified) | . | i | . | i
Cc1ccc(C(=O)NCC(=O)N(C)Cc2ccc(Cl)cc2Cl)s1 | 0% | 16µM* | 6% | i
O=C1C(=O)C(c2ccc(O)cc2O)Oc2cc(O)cc(O)c21 (stereo unspecified) | . | i | . | i
COc1ccc(C(=O)Nc2ccc(S(=O)(=O)N3CCc4ccccc43)cc2)cc1 | -3% | 2.6µM* | ? | 2.9µM*
CC(=O)N1CCC(N(Cc2ccco2)C(=O)Nc2ccc(Br)cc2F)CC1 | . | i | . | i
CC(=O)C(N=Nc1ccccc1)(Sc1nnc(-c2ccccc2)n1-c1ccccc1)C(C)=O | -28% | 12µM* | -30% | ?
O=C(COC(=O)/C=C/c1ccccc1)Nc1nnc(-c2ccccc2)o1 | -5% | i | 2% | i
CC[n+]1ccc(/C=C/c2ccc(N(C)C)cc2)c2ccccc21 | ? | i | 1.3µM* | 1.2µM*
Cc1c(Cc2ccccc2)c(=O)n2c([nH]c3ccccc32)c1C#N | 21µM* | 13µM* | ? | ?
CC(C)c1ccc2oc(-c3ccc(N)cc3)nc2c1 | ? | 21µM* | -27% | ?
CCOc1ccc(C(CC(=O)Nc2cc(C)c(Cl)cc2OC)N2Cc3ccccc3C2=O)cc1OC (stereo unspecified) | . | ? | . | i
CC1(C)Cc2c(c(N3CCOCC3)nc3sc(C(=O)Nc4ccc(Cl)cc4)c(N)c23)CO1 | 14% | ? | 15% | 16µM*!
Cc1cc(C)n(CC(=O)Nc2cc(F)ccc2F)c(=O)c1C#N | . | i | . | i
